Test results published in PubChem BioAssay (NCATS).
The list shows a part of the results. Results filed as inconclusive are left out. Active and inactive are the calls of the source. The call rests on the fitted dose curve; in most records, active means well fitted inhibition curve with a large enough effect; inconclusive means small, poorly fitted or top-dose-only effect, or another doubt; inactive means no such curve, though single readings can be large or run the other way.

Biological target: Vitamin D3 receptor (Homo sapiens) (UniProt P11473)
Sequence (P11473 whole entry, looked up): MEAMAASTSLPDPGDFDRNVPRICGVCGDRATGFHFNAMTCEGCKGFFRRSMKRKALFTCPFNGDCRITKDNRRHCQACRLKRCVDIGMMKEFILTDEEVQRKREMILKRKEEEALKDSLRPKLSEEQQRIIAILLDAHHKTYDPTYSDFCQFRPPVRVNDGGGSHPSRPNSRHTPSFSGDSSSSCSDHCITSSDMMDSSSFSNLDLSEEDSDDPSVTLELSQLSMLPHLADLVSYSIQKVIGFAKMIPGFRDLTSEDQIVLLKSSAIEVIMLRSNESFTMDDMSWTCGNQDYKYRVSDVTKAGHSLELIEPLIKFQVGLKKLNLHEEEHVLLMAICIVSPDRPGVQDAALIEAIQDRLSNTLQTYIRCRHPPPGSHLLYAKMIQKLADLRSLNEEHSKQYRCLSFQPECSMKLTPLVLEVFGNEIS
Assay: qHTS for Inhibitors of the vitamin D receptor (VDR): Hit Validation in Primary Screen (AID 602199)
Details: VDR-coactivator inhibition assay, qHTS confirmation
Text: The vitamin D receptor (VDR) is a ligand-activated transcription factor and is partially responsible for the regulation of the endocrine system. This includes the transcriptional regulation of genes involved in the production of the parathyroid hormone (PTH) and the regulation of the blood calcium level. High levels of PHT can cause hypercalcemia in the case of primary and tertiary hyperparathyroidism. The VDR-mediated gene regulation, activated by its ligand 1,25-dihydroxyvitamin D3 (1,25-(OH)2D3), is governed by the recruitment of coactivators. Our hypothesis is that small molecules, with the ability to inhibit the interaction between VDR and certain coactivators, are able to selectively modulate VDR-mediated transcription. Our long term objective is the application these VDR-coactivator inhibitors to study the role of VDR-coactivator binding for specific VDR regulated genes. Ultimately, these molecules can be developed into new treatments for hypercalcemic hyperparathyroidism. No small molecule or non-peptide inhibitors are known for the VDR-coactivator interaction.
In a collaboration between the University of Wisconsin, Milwaukee and the NIH Chemical Genomics Center (NCGC) a HTS-compatible enzymatic assay was developed. The assay uses fluorescence polarization as its read-out to measure the inhibition between VDR and coregulator peptide SRC2-3 exerted by small molecules. This assay was used to screen the NIH Molecular Libraries Small Molecule Repository (MLSMR).
NIH Chemical Genomics Center [NCGC]
NIH Molecular Libraries Probe Centers Network [MLPCN]
Assay Submitter (PI): Alexander Arnold, University of Wilwaukee
Four microliter of either 800nM VDR, 5uM LG19078, and […]nM SRC2-3 Alexa 647 (all final concentrations) in columns 1, 2, and 5 to 48 or […]nM SRC2-3 Alexa 647 in columns 3 and 4 are dispensed into black medium-binding solid bottom Greiner plates. Both solutions are kept at 4 deg C and protected from light and dispensed using a Kalypsys dispenser. Then 23nl of compounds and controls are added with Kalypsys pintool. The control is 26.5mM CBT358 (final concentration of 151uM) and the compounds' final range in concentration is 457nM - 114uM. Plate is centrifuged at 1000 RPM for 15 seconds to remove any residual bubbles. The plate is then incubate at ambient room temperature for 2 hours. It is then read on the Envision for a fluorescent polarization read-out (Ex 620 nm/Em 688 nm)
Potency means the concentration at half of the fitted maximal effect.

Potency, active:
O=c1[nH]c2ccccc2n2c(-c3ccccc3)nnc12 9.47 µM, O=C(/C=C/c1ccc(Cl)cc1Cl)c1cccnc1 9.47 µM, O=C(Nc1ccccc1)c1nnsc1S(=O)(=O)c1ccc(Cl)cc1 16.8 µM, CCOC(=O)c1sc(=S)n2c1[nH]c(=O)c1ccc(C(=O)OC)cc12 7.94 µM, O=C(/C=C/c1ccccc1)c1ccccc1O 23.8 µM, Cc1cccc(CS(=O)(=O)c2ncc(Cl)c(C(=O)Nc3ccc(F)cc3)n2)c1 3.36 µM, Cc1ccc(-c2nc3ccccn3c2Nc2c(C)cccc2C)o1 17.8 µM, O=c1cc(CO)oc(C(Nc2cccc(C(F)(F)F)c2)c2ccccn2)c1O (stereo not given) 16.8 µM, COC(=O)c1sc(-c2ccc(C(C)(C)C)cc2)cc1NC(=O)/C=C/C(=O)O 11.9 µM, O=C(Nc1nc(-c2ccncc2)cs1)C1COc2ccccc2O1 (stereo not given) 2.82 µM, CC(=O)N(C1=C(Cl)C(=O)c2ccccc2C1=O)c1ccc(C(=O)O)cc1 7.94 µM, CC1CCN(C(=S)c2ccc(-c3ccc(Cl)cc3Cl)o2)CC1 21.2 µM, O=c1[nH]c(/C=C\c2cccc(C(F)(F)F)c2)nc(O)c1[N+](=O)[O-] 18.9 µM, COc1ccc(OCc2nnc3n2N=C(c2ccccc2)C(CC(=O)O)S3)cc1 (stereo not given) 1.58 µM, Cc1nc(-c2ccccc2)sc1C(=O)/C=C/c1ccccc1 16.8 µM, COC(=O)/C=C\C(=O)Nc1cccc([N+](=O)[O-])c1 5.32 µM, CCOC(=O)N1CCN(C(c2cccnc2)c2ccc3cccnc3c2O)CC1 (stereo not given) 7.52 µM, Cc1cc(C)nc(S/C=C/C(=O)c2ccccc2)n1 3.55 µM, CN(C)N=Nc1ccc2nc[nH]c2c1 10.6 µM, Cc1ccc(O)c(NC(=O)CCS(=O)(=O)c2nc(-c3ccc4c(c3)OCO4)cc(C(F)(F)F)n2)c1 14.1 µM, CSc1nnc(NC(=O)c2nc(S(=O)(=O)Cc3ccc(C)cc3)ncc2Cl)s1 7.52 µM, C=CCOc1ccc(/C=C2/C(=O)ON=C2C)cc1OCC 10.6 µM, COc1ccc(CS(=O)/C(Cl)=C(/Cl)C(=O)Nc2ccc(OC)nc2)cc1 (stereo not given) 5.97 µM, CCCCS(=O)(=O)c1oc(-c2cccs2)nc1S(=O)(=O)c1ccccc1 2.24 µM, O=C(CCN1CCc2ccccc2C(O)(c2ccccc2)C1)c1ccc2c(c1)OCCO2 (stereo not given) 10.6 µM, O=C(/C=C/c1ccc(Cl)c([N+](=O)[O-])c1)c1cccnc1 2.51 µM, C[C@@H](NC(=O)OC(C)(C)C)c1nnc(S(=O)(=O)Cc2ccccc2)o1 11.2 µM, CCOc1ccc(N(Cc2ccccc2)C(=O)c2nc(S(C)(=O)=O)ncc2Cl)cc1 4.47 µM, CC(=O)N1CC[n+]2c(-c3ccc([N+](=O)[O-])cc3)csc21 10 µM, O=[N+]([O-])/C=C/c1ccc2c(ccn2Cc2ccccc2)c1 6.7 µM, CCOC(=O)c1sc(NC(=O)CSc2nc(C)cc(C(F)(F)F)n2)c(C#N)c1C 11.9 µM, O=[N+]([O-])c1c(NCCO)cc(Sc2nc3ccccc3s2)c2nonc12 3.36 µM, Cc1cccc(Oc2c([N+](=O)[O-])c(=O)n(C)c3ccccc23)c1 21.2 µM, O=C1C=C(c2ccc(Cl)cc2)C(=O)N1Nc1ccccc1 2.99 µM, c1ccc2c(C[n+]3csc4ccccc43)cccc2c1 5.62 µM
